Source: PubChem BioAssay (NCATS)
Inconclusive results are not listed. Calls of active or inactive are those of the source. Calls follow the shape of the dose curve; as a rule, active = well fitted curve in the direction sought with a large enough effect; inconclusive = small, poorly fitted or top-dose-only effect, or another doubt; inactive = no such curve, though single readings can be large; an effect the other way counts as inactive or inconclusive.

How the values were obtained:
[1] = tested on: HACAT; assay: qHTS assay to identify novel small-molecules to repurpose for Merkel cell carcinoma treatment (AID 1296009); conditions: MCC and control cell lines, CellTiter-Glo viability, 72 h; at 44.8 µM (top of the series) unless noted; also: nearly all actives have a fitted effect of over 60% in size
How it was run: (§1)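 Cell viability, measured as CellTiter-Glo luminescence, was normalized between DMSO and no-cell wells. The cells had been exposed to 8- or 11-point compound dilutions for 72 hr at 37 degree celsius.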

[2] = tested on: NIH3T3; assay: as above; conditions: MCC and control cell lines, CellTiter-Glo viability, 72 h; at 44.8 µM (top of the series) unless noted
How it was run: as §1

[3] = tested on: C33A; assay: Primary qHTS to identify gynecologic anti-cancer compounds using libraries of approved drugs and bioactive compounds (AID 1345084); conditions: Gynecologic cancer cell panel viability, ATPlite luminescence, 48 h; series mostly up to 57.5 µM; also: % is scaled to controls: 0 for no effect and ±100 for the full control effect; nearly all actives have a fitted effect of over 55% in size
How it was run: (§2)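 Measured: luminescence after ATPlite addition (15 min, RT). Exposure: 48 h, 37 C, 5% CO2.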

[4] = tested on: CASKI; assay: as above; conditions: Gynecologic cancer cell panel viability, ATPlite luminescence, 48 h; series mostly up to 57.5 µM
How it was run: as §2

[5] = tested on: Es-2; assay: as above; conditions: Gynecologic cancer cell panel viability, ATPlite luminescence, 48 h; series mostly up to 57.5 µM
How it was run: as §2

[6] = tested on: HeLa; assay: as above; conditions: Gynecologic cancer cell panel viability, ATPlite luminescence, 48 h; series mostly up to 57.5 µM
How it was run: as §2

[7] = tested on: Hek293T; assay: as above; conditions: Gynecologic cancer cell panel viability, ATPlite luminescence, 48 h, control line for the selectivity index; series mostly up to 57.5 µM
How it was run: as §2

[8] = tested on: JEG-3; assay: as above; conditions: Gynecologic cancer cell panel viability, ATPlite luminescence, 48 h; series mostly up to 57.5 µM
How it was run: as §2

[9] = tested on: CAOV3; assay: as above; conditions: Gynecologic cancer cell panel viability, ATPlite luminescence, 48 h; series mostly up to 57.5 µM
How it was run: as §2

CC(C)(O)C1CCC2(C)CCCC(C)(O)C2C1 (stereo not drawn)
inactive: outcome [1] | outcome [2] | Potency [3] | outcome [4] | Potency [5] | Potency [6] | Potency [7] | Potency [8]

N#Cc1cccc(-c2c[nH]c3ncnc(N4CCOCC4)c23)c1
inactive: outcome [1] | outcome [2] | Potency [9] | outcome [4] | Potency [5] | Potency [6] | Potency [7] | Potency [8]

Cc1ccc(-n2nc(C(C)(C)C)cc2NC(=O)Nc2cc(COc3cccnc3)[nH]n2)cc1
inactive: outcome [1] | outcome [2] | Potency [9] | outcome [4] | Potency [5] | Potency [6] | Potency [7] | Potency [8]

CC(=O)NC1CC(=O)C23C(=O)NC(Cc4c[nH]c5ccccc45)C2C(C)=C(C)C(O)C3/C=C/CC(C)/C=C(/C)C(O)C1O (stereo not drawn)
inactive: outcome [1] inactive [at 17.4 µM] | outcome [2] inactive [at 17.4 µM] | Potency [3] | outcome [4] | Potency [5] | Potency [6] | Potency [7] | Potency [8]

CC1=CC(=O)C2C(C)(C)CCC[C@]2(C)[C@H]1CC[C@H](C)CC(=O)O (stereo partly drawn)
inactive: outcome [1] | outcome [2] | Potency [3] | outcome [4] | Potency [5] | Potency [6] | Potency [7] | Potency [8]

O=C(O)c1cc(O[C@@H]2O[C@H](CO)[C@@H](O)[C@H](O)[C@H]2O)ccc1O
inactive: outcome [1] | outcome [2] | Potency [3] | outcome [4] | Potency [5] | Potency [6] | Potency [7] | Potency [8]

C=CC(C)(C)C12Nc3c(ccc4c3OC(C)(C)C=C4)C1(O)CC1C(=O)N3CCCC3C(=O)N12 (stereo not drawn)
inactive: outcome [1] inactive [at 17.4 µM] | outcome [2] inactive [at 17.4 µM] | Potency [3] | outcome [4] | Potency [5] | Potency [6] | Potency [7] | Potency [8]

CCNC(=O)C1CC(F)(c2ccc(CN3CCCC3)c(F)c2)C1 (stereo not drawn)
inactive: outcome [1] | outcome [2] | Potency [3] | outcome [4] | Potency [5] | Potency [6] | Potency [7] | Potency [8]

CC1CCC2(C(=O)OC3OC(CO)C(O)C(O)C3O)CCC3(C)C(=CCC4C5(C)CCC(O)C(C)(CO)C5CCC43C)C2C1(C)O (stereo not drawn)
inactive: outcome [1] inactive [at 17.4 µM] | outcome [2] inactive [at 17.4 µM] | Potency [3] | outcome [4] | Potency [5] | Potency [6] | Potency [7] | Potency [8]

C=C(C(=O)O)C1CC(OC(=O)CC(C)CC)C2(C)CCCC(=C)C2C1 (stereo not drawn)
inactive: outcome [1] | outcome [2] | Potency [3] | outcome [4] | Potency [5] | Potency [6] | Potency [7] | Potency [8]

COc1ccc(Oc2c(Cl)cnn(C3c4ccccc4-c4ccccc43)c2=O)cc1
inactive: outcome [1] | outcome [2] | Potency [3] | outcome [4] | Potency [5] | Potency [6] | Potency [7] | Potency [8]

CC(=O)N[C@H]1[C@H](O[C@H]2CC[C@]3(C)C4CC=C5[C@@H]6CC(C)(C)CC[C@]6(C(=O)O)[C@H](O)C[C@@]5(C)[C@]4(C)CC[C@H]3C2(C)C)O[C@H](CO)[C@@H](O)[C@@H]1O (stereo partly drawn)
inactive: outcome [1] inactive [at 17.4 µM] | outcome [2] inactive [at 17.4 µM] | Potency [3] | outcome [4] | Potency [5] | Potency [6] | Potency [7] | Potency [8]

CC(=O)O[C@@H](C[C@@H]1C=C(C)C(=O)O1)[C@H](C)[C@H]1CCC2[C@@]3(C)CC[C@H](O[C@@H]4O[C@H](CO)[C@@H](O)[C@H](O)[C@H]4O[C@@H]4O[C@@H](C)[C@H](O)[C@@H](O)[C@H]4O)C(C)(C)C3CC[C@@]2(C)[C@@]12COC(=O)C2 (stereo partly drawn)
inactive: outcome [1] inactive [at 9.27 µM] | outcome [2] inactive [at 9.27 µM] | activity change, negative = cytotoxicity [3] 13.5% [at 11.6 µM] | activity change, negative = cytotoxicity [4] 4.88% [at 11.6 µM] | activity change, negative = cytotoxicity [5] 8.74% [at 11.6 µM] | activity change, negative = cytotoxicity [6] 5.41% [at 11.6 µM] | activity change, negative = cytotoxicity [7] 15.9% [at 11.6 µM] | activity change, negative = cytotoxicity [8] -9.52% [at 11.6 µM]

Cc1ccc(-c2c(-c3nn(C)c4ncnc(N5CC[C@H](N6CCCCC6)C5)c34)cnn2C)cc1
inactive: outcome [1] | outcome [2] | Potency [3] | outcome [4] | Potency [5] | Potency [6] | Potency [7] | Potency [8]

COc1cccc(CN(C(=O)CC(C)(C)C)C2CC(C(=O)N3CCNCC3)N(Cc3ccc4c(c3)OCO4)C2)c1 (stereo not drawn)
inactive: outcome [1] | outcome [2] | Potency [3] | outcome [4] | Potency [5] | Potency [6] | Potency [7] | Potency [8]

O=C(O)C1(c2ccc(-c3ccc(Cl)c(Cl)c3)c(F)c2)CC1
inactive: outcome [1] | outcome [2] | Potency [3] | outcome [4] | Potency [5] | Potency [6] | Potency [7] | Potency [8]
